Laboratory results published in PubChem BioAssay AID720706 (Broad Institute, 2013).
Among all 350,000 compounds or so, about 5,500 (1.6%) were called active.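 The calls were made as follows: active = significant combined selectivity score with lowered wild-type GFP, culture density cut under 30%, mutant RFP and density less affected; inactive = any of these conditions unmet.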 For the sample, actives were picked, then their nearest neighbours and some compounds at random.

Experiment: reduced GFP signal of wild-type E. coli, primary screen, bacterial rRNA inhibitor project, GFP/RFP fluorescence, OD600, single point (AID 720706)
Details: E. coli WT GFP vs humanized-ribosome RFP mutants, 24 h; GFP signal change (wild-type ribosome): stronger effect = lower value, DMSO median 0, no signal -100; OD600 change: measured here: OD600 growth, DMSO median 0, no signal -100; RFP signal change: measured here: RFP humanized mutant strains, DMSO median 0, no signal -100, concentration not given here

| SMILES | GFP signal change (wild-type ribosome) | OD600 change [%] | RFP signal change [%] |
| --- | --- | --- | --- |
| S=C(Nc1ccc(Br)cc1Cl)N1CCC2(CC1)OCCO2 | -18.4% (inactive) | -20.4 | -6.29 |
| Cc1ccc(NC(=O)COC(=O)C2C3CC4OC(=O)C2C4C3)cc1Cl (configuration not stated) | -1.3% (inactive) | -3.04 | -5.78 |
| CC(C)(C)c1ccc(CCC2OCC(CN3CCOCC3)O2)cc1 (configuration not stated) | -33.2% (active) | -11.3 | -5.34 |
| COC(=O)C1=C(C)N(Cc2ccc(C(F)(F)F)cc2)C(=NCc2ccccc2)NC1c1ccccc1C(F)(F)F (configuration not stated) | -44.7% (inactive) | -75.3 | -10.2 |
| CCOC(=O)N1CCN(C(=O)c2cc3c(-c4ccc(Cl)cc4)nn(C)c3s2)CC1 | -22.9% (active) | -10.6 | -5.96 |
| Cc1ccc(S(=O)(=O)N2CCN(c3ccccc3)CC2)cc1C | -16.3% (inactive) | -15.2 | -8.46 |
| CCC(=O)N1[C@@H](CO)[C@@H](c2ccccc2)C12CN(C(=O)c1cnccn1)C2 | -1.97% (inactive) | -9.38 | 1.42 |
| O=C(C[C@@H]1CC[C@@H](NC(=O)C2CCOCC2)[C@H](CO)O1)Nc1ccc(-c2ccccc2)cc1 | -6.86% (inactive) | -2.81 | -1.67 |
| CCOC(=O)C1(CCOc2ccccc2)CCN(Cc2ccc(C#CCCO)cc2)CC1 | 2.81% (inactive) | -4.44 | -0.935 |
| Cc1onc(-c2c(F)cccc2Cl)c1C(=O)Nc1cccc(S(=O)(=O)N2CCCCC2)c1 | -6.88% (inactive) | -20.2 | -1.93 |
| CC(=O)N1N=C(c2ccncc2)OC1(Cc1ccccc1)Cc1ccccc1 | -37.5% (active) | -22 | -2.93 |
| O=C(NCCN1CCCCC1)[C@@H]1N[C@@H]2c3ccc(-c4ccccc4)c(=O)n3C[C@@H]2[C@H]1CO | -1.4% (inactive) | 4.26 | -4 |
| C[C@H]1CCCCO[C@@H](CN(C)Cc2ccncc2)[C@@H](C)CN([C@@H](C)CO)C(=O)c2cc(NC(=O)Nc3ccc(F)cc3)ccc2O1 | 1.44% (inactive) | 2.48 | -0.987 |
| CN1C(=O)c2cc(NC(=O)NC3CCCC3)ccc2OC[C@@H]2O[C@@H](CC(=O)O)CC[C@H]21 | 3.92% (inactive) | 5.14 | -1.81 |
| O=C(COC(=O)c1ccc([N+](=O)[O-])o1)NC12CC3CC(CC(C3)C1)C2 | -30.1% (active) | 9.91 | 3.52 |
| C[C@@H](Nc1nc(-c2ccccc2)nc2c1oc1ccccc12)C(=O)O | -25.4% (active) | -3.54 | 7.03 |
| C[C@@H]1CN([C@@H](C)CO)S(=O)(=O)c2ccc(Br)cc2O[C@@H]1CN(C)C(=O)C1CCCCC1 | -5.25% (inactive) | -9.29 | 0.015 |
| COC(=O)C[C@@H]1C[C@@H]2c3cc(NC(=O)NC4CCCC4)ccc3O[C@@H]2[C@@H](CO)O1 | 1.15% (inactive) | -0.449 | -0.687 |
| O=C(NCC[C@H]1CC[C@H](NS(=O)(=O)c2ccccc2)[C@H](CO)O1)c1cc(Cl)cc(Cl)c1 | -5.21% (inactive) | -26.1 | 22 |
| COC(=O)c1cc(OC)ccc1-c1ccc(OC)cc1 | -32.6% (active) | -15.3 | -6.08 |
| C[C@H](CO)N1C[C@H](C)[C@@H](CN(C)C(=O)C2CC2)Oc2cc(C#CC(C)(C)O)ccc2S1(=O)=O | 1.02% (inactive) | 10.5 | -2.74 |
| O=C(COC(=O)c1ccc(O)cc1O)c1ccc2c(c1)OCCO2 | -13.2% (inactive) | -20.4 | 0.835 |

| SMILES | GFP signal change (wild-type ribosome) | OD600 change [%] | RFP signal change [%] |
| --- | --- | --- | --- |
| COC(=O)C[C@H]1C[C@H]2c3cc(NC(=O)NC4CCCCC4)ccc3O[C@H]2[C@H](CO)O1 | 3.18% (inactive) | 0.77 | 1.45 |
| CN(c1cccc(NC(=O)c2ccc(CN3CCc4ccccc4C3)cc2)c1)S(C)(=O)=O | -21.5% (active) | -11.3 | -3.92 |
| O=C(CCC(=O)c1cccs1)NC1CCCCCC1 | 13.3% (inactive) | 16.6 | 0.589 |
| O=C(Nc1ccc2c(c1)OCO2)C1CC1(Cl)Cl (configuration not stated) | -1.64% (inactive) | 3.17 | -2.98 |
| C[C@@H]1CN([C@@H](C)CO)C(=O)c2cc(NS(=O)(=O)c3cn(C)cn3)ccc2O[C@@H]1CN(C)Cc1ccc(C(=O)Nc2ccccc2N)cc1 | 5.78% (inactive) | 6.33 | 3.25 |
| COc1cccc(NC(=O)CN(C)C(=O)c2cc(C3CC3)nn2-c2ccccc2)c1 | -29.5% (inactive) | -27.8 | -7.04 |
| Cc1n[nH]c(=O)nc1N/N=C/c1cccs1 | 12.5% (inactive) | -10.6 | 3.52 |
| CC(C)NC(=O)N1CCCCN2[C@@H](CO)[C@@H](c3ccc(C#C[C@@H](C)O)cc3)[C@@H]2C1 | 5.76% (inactive) | 13.1 | -1.96 |
| COc1ccc2c(c1)c1ncn(Cc3ccccn3)c(=O)c1n2C | -22.5% (active) | -10.5 | -3.41 |
| S=c1[nH]nc(-c2cccs2)n1/N=C/c1cn(-c2ccccc2)nc1-c1ccc(Cl)cc1 | 5.75% (inactive) | 18.1 | 0.386 |
| CC(C)(C)C1CCC(=NNC(=O)c2cc(-c3ccccc3)n[nH]2)CC1 (configuration not stated) | -8.44% (inactive) | 6.81 | -1.93 |
| CCCNC(=O)N(C)C[C@@H]1Oc2ncc(-c3ccccc3F)cc2C(=O)N([C@@H](C)CO)C[C@H]1C | 0.96% (inactive) | 11.5 | -3.35 |
| O=S1(=O)N=C(N(CCO)/N=C/c2ccccc2F)c2ccccc21 | -21.1% (active) | -9.01 | 2.34 |
| CNC[C@H]1Oc2ncccc2C(=O)N(C)C[C@@H]1C | 2.83% (inactive) | 2.62 | -0.315 |
| O=C1Nc2ccccc2NC(c2ccc3c(c2)OCO3)=C1N(Cc1ccc(F)cc1)C(=O)c1ccco1 | -28.3% (active) | -22.6 | 8 |
| NNC(=O)c1cnn(-c2ccccc2)c1C(F)(F)F | 5.13% (inactive) | 9.29 | -0.665 |
| COCC(=O)N1CC(=O)N2[C@H](CO)[C@@H](c3ccc(C#CC4CCCCC4)cc3)[C@@H]2C1 | -1.52% (inactive) | -39.4 | 13.9 |
| COc1ccc2oc(C(=O)NCc3ccco3)c(C)c2c1 | -31.1% (active) | -11.6 | 2.2 |
| Cc1nn(C)cc1C(=O)Nc1ccccc1Br | 1.8% (inactive) | 6.79 | -7.21 |
| CCN(/N=C/c1ccc(N(C)C)cc1)c1nc2ccccc2[nH]1 | -22.8% (active) | -10.9 | -2.86 |
| O=C1CN(S(=O)(=O)Cc2ccccc2)C[C@@H]2[C@@H](c3ccc(C#Cc4cccc(F)c4)cc3)[C@@H](CO)N12 | -6.58% (inactive) | -36.6 | 26.9 |
| CNC[C@@H]1Oc2ccc(NC(C)=O)cc2CC(=O)N(C)C[C@@H]1C | -0.631% (inactive) | 1.55 | 0.729 |

| SMILES | GFP signal change (wild-type ribosome) | OD600 change [%] | RFP signal change [%] |
| --- | --- | --- | --- |
| COc1ccc(NC(=O)N(C)C[C@@H]2OCCCC[C@@H](C)Oc3ccc(NS(=O)(=O)c4cn(C)cn4)cc3C(=O)N([C@@H](C)CO)C[C@H]2C)cc1 | -1.24% (inactive) | -4.49 | 0.792 |
| C[C@@H]1CN([C@@H](C)CO)S(=O)(=O)c2ccc(C#CCN(C)C)cc2O[C@@H]1CN(C)S(=O)(=O)c1cccc(F)c1 | -0.828% (inactive) | -6.54 | 0.409 |
| CN1c2ccc(-c3ccccc3)cc2[C@@H]2[C@@H](CCN2C(=O)NC2CCCC2)[C@H]1CO | -26.6% (inactive) | -47.4 | 16.9 |
| Cc1cccc(CN2CCN(C3CN(Cc4cn(Cc5ccccc5F)nn4)S(=O)(=O)C3)CC2)c1 (configuration not stated) | 6% (inactive) | 11 | -3.05 |
| C=CCn1c(CCc2ccc(OC(C)C)cc2)n[nH]c1=S | -0.285% (inactive) | -0.525 | 1.11 |
| Cc1nc2ccc(NC(=O)C3CCCCC3)cc2s1 | -1.32% (inactive) | -0.83 | -0.607 |
| NC(=O)c1ccc(CN2CCC(Cc3ccccc3)CC2)cc1 | 20.9% (inactive) | 10.4 | 1.24 |
| COc1ccc(S(=O)(=O)Nc2ccc3c(c2)C(=O)N([C@H](C)CO)C[C@H](C)[C@H](CN(C)S(=O)(=O)c2ccc(Cl)cc2)O3)cc1 | -0.9% (inactive) | -8.14 | 4.68 |
| COc1cccc(-c2coc3cc4oc(=O)c(CC(=O)O)c(C)c4cc23)c1 | -25.9% (inactive) | -55.2 | -6.38 |
| COc1ccc(CNC(=O)CN(Cc2ccccc2Cl)C(=O)c2csnn2)cc1 | 6.12% (inactive) | 13.2 | 1.92 |
| CCCN1C[C@H](C)[C@H](OC)CN(C)C(=O)c2cc(NC(=O)NC3CCCC3)ccc2OC[C@H]1C | -0.637% (inactive) | 8.41 | 2.12 |
| COc1ccc(N(CC(=O)N2CCCCCC2)S(=O)(=O)c2ccccc2)cc1 | -1.75% (inactive) | -4.39 | -2.53 |
| O=C(CCc1ccccc1)Nc1ncc([N+](=O)[O-])s1 | -42.5% (active) | -20.7 | 2.67 |
| CC(C)(C)[S@@](=O)N1Cc2cc(C(=O)O)nc(-c3cccc(-c4cccc(F)c4)c3)c2[C@H]1CCO | 4.83% (inactive) | 5.04 | 0.24 |
| Cc1cc2ccccn2c1C(=O)c1cccc(S(=O)(=O)N2CCOCC2)c1 | -23.1% (active) | -17.5 | 2.76 |
| Cc1ccc2nc(-c3ccc(NC(=O)CN(C)S(=O)(=O)c4ccccc4)cc3)sc2c1 | 6.45% (inactive) | 6.57 | -1.11 |
| Cc1cc(C)c(C#N)c(SCc2[nH]nc3c2C(c2ccccc2)C(C#N)=C(N)O3)n1 (configuration not stated) | -19.3% (active) | -14.2 | 7.29 |
| C=CCNc1nc(Nc2ccc(Cl)cc2)nc(OC)n1 | -33.3% (inactive) | -34 | -2.27 |
| COc1ccccc1N1CCN(/N=C/c2ccc(O)cc2O)CC1 | 2.04% (inactive) | 0.96 | -2.29 |
| Cc1ccccc1CN1C(=O)CSCC1(C)C(=O)Nc1c(C)cccc1C (configuration not stated) | -3.76% (inactive) | 8.15 | 2.11 |
